Measured values published in PubChem BioAssay (NCI).
About 79,000 compounds went through this panel and 15% of them were active in at least one assay; those are over-represented in the sample as a whole. Calls of active or inactive are those of the source. Rule as the data show it: active = growth inhibition above about 70%; inactive = the rest.

Assays:
[1] = NCI Yeast Anticancer Drug Screen. Data for the wt1 strain (AID 149);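 also: 0% = growth of vehicle-treated wt1 cultures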; settings: S. cerevisiae wt1 strain (SPY 50644) growth inhibition, hits give high values
Method in brief: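 Growth inhibition read against vehicle controls after compound exposure of the wt1 yeast strain.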

[2] = NCI Yeast Anticancer Drug Screen. Data for the rad50EPP+ strain (AID 151);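 also: 0% = growth of vehicle-treated control cultures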; settings: S. cerevisiae rad50 mutant strain, hits give high values
Method in brief: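 Measured: growth inhibition of rad50EPP+ yeast. Reference: vehicle-treated controls. Screen uses strains with defined genetic alterations in DNA damage repair or cell cycle control.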

[3] = NCI Yeast Anticancer Drug Screen. Data for the mgt1 strain (AID 153); settings: S. cerevisiae mgt1 mutant growth inhibition, hits give high values
Method in brief: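 Compounds were applied to mgt1 mutant yeast, and growth was then compared against vehicle-treated control cultures to give percent inhibition.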

[4] = NCI Yeast Anticancer Drug Screen. Data for the rad50 strain (AID 155);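 also: 0% = growth of vehicle-only cultures of the same strain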; settings: S. cerevisiae rad50 strain growth inhibition, hits give high values
Method in brief: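 Readout: growth inhibition relative to vehicle-treated cultures. Compound exposure was carried out in a genetically defined yeast strain deficient in DNA damage repair.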

[5] = NCI Yeast Anticancer Drug Screen. Data for the mec2-1 strain (AID 157); settings: S. cerevisiae mec2-1 strain, hits give high values
Method in brief: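 Compounds were applied to mec2-1 yeast cells. Their growth was then compared with that of vehicle-treated cultures to give growth inhibition.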

[6] = NCI Yeast Anticancer Drug Screen. Data for the rad14 strain (AID 159);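 also: 0% = growth of vehicle-treated control cultures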; settings: S. cerevisiae rad14 strain growth inhibition, hits give high values
Method in brief: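 Growth inhibition vs vehicle controls; genetically altered yeast strain (DNA damage repair defect) treated with test compounds.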

[7] = NCI Yeast Anticancer Drug Screen. Data for the sgs1 mgt1 strain (AID 161);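 also: 0% = growth of cultures given vehicle only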; settings: S. cerevisiae sgs1 mgt1 strain, hits give high values
Method in brief: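 Compounds are added to genetically altered yeast, and growth is compared with cultures given vehicle alone to give percent inhibition.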

[8] = NCI Yeast Anticancer Drug Screen. Data for the CLN2oe strain (AID 163);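 also: 0% = growth of vehicle-only control cultures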; settings: S. cerevisiae CLN2oe strain, hits give high values
Method in brief: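 Cells of an engineered yeast line with disturbed cell-cycle regulation are treated with compound. Inhibition of growth is then calculated relative to the vehicle-treated reference.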

[9] = NCI Yeast Anticancer Drug Screen. Data for the cln2 rad14 strain (AID 165);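 also: 0% = growth equal to vehicle treated cultures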; settings: S. cerevisiae cln2 rad14 strain, hits give high values
Method in brief: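 Strain: cln2 rad14 yeast, altered in cell cycle control and DNA damage repair. Read-out: growth inhibition vs vehicle.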

[10] = NCI Yeast Anticancer Drug Screen. Data for the bub3 strain (AID 167); settings: S. cerevisiae bub3 mutant strain, hits give high values
Method in brief: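 Readout: yeast growth inhibition, expressed relative to vehicle-only wells. The test organism is a mutant strain from a panel with lesions in DNA repair or checkpoint genes.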

[11] = NCI Yeast Anticancer Drug Screen. Data for the wt2 strain (AID 169);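 also: 0% = growth of vehicle-treated yeast cultures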; settings: S. cerevisiae wt2 strain growth inhibition, hits give high values
Method in brief: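 Growth of compound-treated yeast is measured and expressed as inhibition relative to vehicle-only controls.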

[12] = NCI Yeast Anticancer Drug Screen. Data for the mlh1 strain (AID 171);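 also: 0% = growth of vehicle-treated control cultures of the same strain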; settings: S. cerevisiae mlh1 strain growth inhibition, hits give high values
Method in brief: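 Test agents were incubated with yeast bearing a defined DNA damage repair or cell cycle control alteration; values are growth inhibition normalised to vehicle-treated cultures.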

[13] = NCI Yeast Anticancer Drug Screen. Data for the sgs1 strain (AID 173);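 also: 0% = growth of vehicle-only control cultures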; settings: S. cerevisiae sgs1 mutant, hits give high values
Method in brief: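 Strain with an altered DNA repair or cell cycle pathway exposed to compound. Growth then measured. Value = inhibition versus vehicle control.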

[14] = NCI Yeast Anticancer Drug Screen. Data for the mlh1 rad18 strain (AID 175); settings: S. cerevisiae mlh1 rad18 strain growth inhibition, hits give high values
Method in brief: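 A repair-deficient yeast strain is exposed to test compound, and growth is scored relative to vehicle-treated controls.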

[15] = NCI Yeast Anticancer Drug Screen. Data for the rad18 strain (AID 177); settings: S. cerevisiae rad18 mutant growth inhibition, hits give high values
Method in brief: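 DNA-repair-defective yeast; compound treatment; growth inhibition scored against vehicle.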

[16] = at 5.0 µM (retest, dose inferred, filed as 0.5)
[17] = at 50.0 µM (retest, dose inferred, filed as 5.0)

Measured: growth inhibition

CC(C)=CCC/C(C)=C/CN1C(=O)C=CC1=O
inactive: [1]; at 1.2 µM 2% | [1]; at 3.7 µM 29% | [2]; at 1.2 µM 57% | [3]; at 1.2 µM -3% | [3]; at 3.7 µM 18% | [4]; at 1.2 µM 7% | [4]; at 3.7 µM 42% | [4]; [16] 13% | [5]; at 1.2 µM -3% | [5]; at 3.7 µM 17% | [5]; [16] -16% | [6]; at 1.2 µM 14% | [6]; at 3.7 µM 53% | [7]; [16] 36% | [8]; at 1.2 µM -13% | [8]; at 3.7 µM 5% | [9]; [16] -29% | [10]; at 1.2 µM 10% | [10]; at 3.7 µM 37% | [10]; [16] -24% | [11]; at 1.2 µM 24% | [12]; at 1.2 µM -8% | [12]; at 3.7 µM 15% | [13]; at 1.2 µM 20% | [13]; at 3.7 µM 48% | [14]; [16] 69% | [15]; at 1.2 µM 4% | [15]; at 3.7 µM 32%
active: [1]; at 11.0 µM 100% | [1]; at 33.0 µM 100% | [1]; at 100.0 µM 99% | [2]; at 3.7 µM 86% | [2]; at 11.0 µM 99% | [2]; at 33.0 µM 99% | [2]; at 100.0 µM 99% | [3]; at 11.0 µM 100% | [3]; at 33.0 µM 100% | [3]; at 100.0 µM 100% | [4]; at 11.0 µM 99% | [4]; at 33.0 µM 99% | [4]; [17] 98% | [4]; at 50.0 µM 99.7% | [4]; at 100.0 µM 99% | [5]; at 11.0 µM 99% | [5]; at 33.0 µM 100% | [5]; [17] 99% | [5]; at 50.0 µM 99.7% | [5]; at 100.0 µM 100% | [6]; at 11.0 µM 100% | [6]; at 33.0 µM 100% | [6]; at 100.0 µM 100% | [7]; [17] 99% | [7]; at 50.0 µM 99.5% | [8]; at 11.0 µM 81% | [8]; at 33.0 µM 99% | [8]; at 100.0 µM 99% | [9]; [17] 99% | [9]; at 50.0 µM 99.3% | [10]; at 11.0 µM 99% | [10]; at 33.0 µM 99% | [10]; [17] 99% | [10]; at 50.0 µM 99.4% | [10]; at 100.0 µM 99% | [11]; at 3.7 µM 76% | [11]; at 11.0 µM 100% | [11]; at 33.0 µM 99% | [11]; at 100.0 µM 99% | [12]; at 11.0 µM 98% | [12]; at 33.0 µM 99% | [12]; at 100.0 µM 99% | [13]; at 11.0 µM 99% | [13]; at 33.0 µM 100% | [13]; at 100.0 µM 99% | [14]; [17] 98% | [14]; at 50.0 µM 99.3% | [15]; at 11.0 µM 99% | [15]; at 33.0 µM 99% | [15]; at 100.0 µM 99%

CC(C)(Br)C(=O)/C=C/c1ccccc1
inactive: [1]; at 1.2 µM 3% | [1]; at 3.7 µM 9% | [1]; at 11.0 µM 9% | [1]; at 33.0 µM 10% | [1]; at 100.0 µM 17% | [2]; at 1.2 µM 21% | [2]; at 3.7 µM 51% | [3]; at 1.2 µM -2% | [3]; at 3.7 µM -1% | [3]; at 11.0 µM 4% | [3]; at 33.0 µM 7% | [3]; at 100.0 µM 15% | [4]; at 1.2 µM 6% | [4]; at 3.7 µM 11% | [4]; [16] 15% | [4]; at 11.0 µM 26% | [4]; at 33.0 µM 34% | [4]; at 100.0 µM 60% | [5]; at 1.2 µM 5% | [5]; at 3.7 µM 7% | [5]; [16] -14% | [5]; at 11.0 µM 17% | [5]; at 33.0 µM 28% | [5]; at 100.0 µM 48% | [6]; at 1.2 µM 6% | [6]; at 3.7 µM 14% | [6]; at 11.0 µM 27% | [6]; at 33.0 µM 59% | [7]; [16] 68% | [8]; at 1.2 µM -4% | [8]; at 3.7 µM -3% | [8]; at 11.0 µM -5% | [8]; at 33.0 µM 4% | [8]; at 100.0 µM 19% | [9]; [16] 3% | [10]; at 1.2 µM -3% | [10]; at 3.7 µM -7% | [10]; [16] -16% | [10]; at 11.0 µM -7% | [10]; at 33.0 µM -2% | [10]; [17] 63% | [10]; at 50.0 µM 22.1% | [10]; at 100.0 µM 7% | [12]; at 1.2 µM 0% | [12]; at 3.7 µM 4% | [12]; at 11.0 µM 10% | [12]; at 33.0 µM 15% | [12]; at 100.0 µM 27%
active: [2]; at 11.0 µM 76% | [2]; at 33.0 µM 88% | [2]; at 100.0 µM 95% | [4]; [17] 93% | [4]; at 50.0 µM 88.3% | [5]; [17] 89% | [5]; at 50.0 µM 95.7% | [6]; at 100.0 µM 97% | [7]; [17] 92% | [7]; at 50.0 µM 91.3% | [9]; [17] 87% | [9]; at 50.0 µM 97.2% | [14]; [16] 74% | [14]; [17] 95% | [14]; at 50.0 µM 71.9% | [15]; at 1.2 µM 94% | [15]; at 3.7 µM 95% | [15]; at 11.0 µM 96% | [15]; at 33.0 µM 96% | [15]; at 100.0 µM 97%
